# Assay outcomes from PubChem.
# Rows were chosen to be rich in hits. Some 3.1% of all compounds tested hit in one or more screens of this group.
# TRb SRC2 PPI = qHTS for Inhibitors of the Interaction of Thyroid Hormone Receptor and Steroid Receptor Coregulator 2 | AID 1469, 2008 | TRbeta-SRC2 peptide binding, fluorescence polarization; receptor liganded with 1 µM T3 | Thyroid hormone receptor beta (Homo sapiens), P10828 | 280,000 tested, 0.065% active | Potency, µM (titrated, usually from 106 µM), most hits filed as inhibitors; also: nearly all actives have a fitted effect of over 50% in size
# Target sequence (P10828 whole entry, looked up): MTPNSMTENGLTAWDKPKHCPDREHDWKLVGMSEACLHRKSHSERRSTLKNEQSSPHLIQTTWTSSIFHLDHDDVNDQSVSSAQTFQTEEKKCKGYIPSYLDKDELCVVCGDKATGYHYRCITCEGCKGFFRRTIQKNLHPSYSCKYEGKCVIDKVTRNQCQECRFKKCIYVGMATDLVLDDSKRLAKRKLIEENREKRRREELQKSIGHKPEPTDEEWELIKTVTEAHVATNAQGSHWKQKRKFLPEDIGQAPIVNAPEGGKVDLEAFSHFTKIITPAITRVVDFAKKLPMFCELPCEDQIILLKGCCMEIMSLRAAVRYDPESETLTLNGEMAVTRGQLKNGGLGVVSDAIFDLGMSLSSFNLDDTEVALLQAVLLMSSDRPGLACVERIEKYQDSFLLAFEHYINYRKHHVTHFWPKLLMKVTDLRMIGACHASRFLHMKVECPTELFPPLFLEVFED
#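 A fluorescence polarization screen tested compounds at multiple concentrations against complex formation between 0.6 uM TRb ligand-binding domain and 20 nM Texas Red SRC2 peptide, with 1 uM T3 present; readout after 5 hr.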
# TR SRC2 fluor cs = Total Fluorescence Counterscreen for Inhibitors of the Interaction of Thyroid Hormone Receptor and Steroid Receptor Coregulator 2. TRb/SRC2 Texas Red total fluorescence interference. Potency, µM (top dose mostly 106 µM). 280,000 tested, 0.29% active. AID 1479, 2009; active = well fitted curve in either direction with a large enough effect; inconclusive = small, poorly fitted or top-dose-only effect
#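 Flags fluorescent or light-absorbing compounds by total fluorescence, S + 2P, at 555 nm excitation and 632 nm emission. Mixture: 20 nM Texas Red SRC2 peptide, 0.6 uM human TRb LBD, 1 uM T3, 5% DMSO; compound exposure 5 h at ambient temperature.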
# Tau fluor counter = Counterscreen qHTS for Inhibitors of Tau Fibril Formation, Fluorescence Polarization; AID 1463, 2008; 280,000 tested, 0.93% active; tau K18 P301L Alexa594 fluorescence, heparin fibrillization; Potency, µM (series often up to 57.7 µM); also: nearly all actives have a fitted effect of over 55% in size
#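 Human K18 P301L tau (15 uM unlabeled plus 0.24 uM Alexa 594-labeled, final) in 100 mM sodium acetate pH 7 was mixed with compound and 20 uM heparin and incubated 6 hr at 37 C.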
# Tau FP inhib = qHTS for Inhibitors of Tau Fibril Formation, Fluorescence Polarization | 280,000 tested, 0.39% active | K18 P301L tau heparin fibrillization, Alexa594 FP, 6 h | Potency, µM (titrated, usually from 57.7 µM), actives largely listed as inhibitors; also: nearly all actives have a fitted effect of over 55% in size
# Target sequence (P10636 561-689 P618L limits assumed): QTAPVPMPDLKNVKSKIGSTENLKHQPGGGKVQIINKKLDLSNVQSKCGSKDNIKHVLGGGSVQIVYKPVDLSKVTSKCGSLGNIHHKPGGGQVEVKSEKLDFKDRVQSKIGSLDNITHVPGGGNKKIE
#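 Human tau K18 […] P301L fragment, 15 uM unlabeled plus 0.24 uM Alexa 594-labeled tau (final), with compound and 20 uM heparin in 100 mM sodium acetate pH 7; 6 hr at 37 C, then Alexa 594 FP read.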
# Tau fibril ThT = qHTS for Inhibitors of Tau Fibril Formation, Thioflavin T Binding; Microtubule-associated protein tau (Homo sapiens), P10636; recombinant tau K18 P301L (four-repeat tau fragment), heparin-induced fibrillization, ThT fluorescence; AID 1460, 2008; 270,000 tested, 2.1% active; Potency, µM (highest dose often 57.4 µM), actives largely listed as inhibitors; also: nearly all actives have a fitted effect of over 55% in size
#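 K18 P301L tau (15 uM + 0.24 uM Alexa 594-tagged), heparin 20 uM, NaOAc pH 7, 6 h 37 C; ThT 30 uM, 1 h RT, ex 450/em 510 nm.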
# A number is an active result; - = inactive; ? = inconclusive; . = no result shown; [ ] = dose if it differs, or a comment. Unless noted, calls follow the shape of the dose curve; as a rule, active = well fitted curve in the direction sought with a large enough effect; inconclusive = small, poorly fitted or top-dose-only effect, or another doubt; inactive = no such curve, though single readings can be large; an effect the other way counts as inactive or inconclusive.
SMILES,TRb SRC2 PPI,TR SRC2 fluor cs,Tau fluor counter,Tau FP inhib,Tau fibril ThT
N#Cc1cc2c(nc1SCC(=O)Nc1nccs1)CCCCC2,-,-,-,-,?
COc1ccc2c(c1)C(=O)[C@@H](OC(=O)NS(=O)(=O)c1ccc(C)cc1)[C@H](c1ccc(OC)c(Br)c1)O2,-,-,-,-,-
COc1ccc2c(c1)-c1nc(/N=C/c3c(O)ccc4ccccc34)sc1CC2,?,?,?,?,22µM
O=C(N/N=C/c1ccc(Sc2ccccn2)o1)c1cc2ccccc2cc1O,?,31.6µM[quencher],?,-,14.1µM
Cc1ccc(C(=O)Nc2ccc(C)c(S(=O)(=O)Nc3ccccc3Cl)c2)s1,-,-,?,?,-
O=C(Nc1cccc(C(F)(F)F)c1)Nc1cccs1,-,-,11µM[quencher],?,?
CCOC(=O)N1CCC(N2Cc3cccc(C(=O)Nc4cccc(F)c4)c3C2=O)CC1,-,-,3.98µM[quencher],?,?
CCCN(CCC)S(=O)(=O)c1ccc(C(=O)Nc2cccc(-c3nc4ccccc4[nH]3)c2)cc1,-,-,?,25µM,-
O=C(Nc1nc2ccc3ccccc3c2s1)c1ccc(N2CCCCC2)c([N+](=O)[O-])c1,-,-,-,-,4µM
O=[N+]([O-])c1ccc(/C=C/C2=NN(c3ccccc3)C(c3ccco3)C2)o1 (configuration not stated),?,-,?,-,7.94µM
O=C(NCc1cccs1)c1ccc([N+](=O)[O-])cc1,?,0.1µM[quencher],-,-,-
CSCC[C@H](NC(=O)[C@H](CC(C)C)NC(=O)CNC(=O)[C@H](Cc1ccc(O)cc1)NC(=O)[C@H](Cc1ccccc1)NC(=O)[C@H](CCC(N)=O)NC(=O)[C@H](CCC(N)=O)NC(=O)[C@@H]1CCCN1C(=O)[C@H](CCCCN)NC(=O)[C@@H]1CCCN1C(=O)[C@@H](N)CCCN=C(N)N)C(N)=O,-,?,.,.,.
O=C(CCCC(=O)N1CCN(c2ccc([N+](=O)[O-])cc2)CC1)c1ccccc1,-,-,-,-,2.2µM
Cc1ccc(C)c(CSc2cn(CCNC(=O)c3cccs3)c3ccccc23)c1,-,-,8.9µM[quencher],-,?
CN1CCN(c2cc3c(c4c2[nH]c2ccccc24)C(=O)CC(C)(C)C3)CC1,-,-,14µM[quencher],?,?
COc1ccc(OC)c(C2CC(=O)Oc3c2c(=O)n(C)c2ccccc32)c1 (configuration not stated),-,?,-,-,-
O=C(CSc1nc(-c2ccc(F)cc2)[nH]c1-c1ccc(F)cc1)Nc1ccc2c(c1)OCCO2,-,-,8.9µM[quencher],-,?
COc1cc(/C=C(/C#N)c2nc3ccccc3[nH]2)ccc1Oc1ncccc1[N+](=O)[O-],-,-,?,-,?
CC(C)(C)C1CCc2onc(C(=O)Nc3sc4c(c3C#N)CCCC4)c2C1 (configuration not stated),-,-,-,?,32µM
Cc1ccc(NC(=S)c2nc3ccccc3[nH]2)cc1,-,-,?,-,7.9µM
CCCC(=O)c1cc(O)c(O)cc1O,-,-,.,.,.
COC(=O)C1=C(C(=O)OC)C(c2cc(Cl)ccc2O)c2sc(=O)[nH]c2S1 (configuration not stated),-,-,?,-,25µM
CCc1nnc(NC(=O)CSc2nc3c(cc2C#N)CCC3)s1,-,-,-,-,2µM
Clc1cccc(N/N=C/c2ccc(N3CCOCC3)s2)c1,-,-,15.8µM[quencher],?,12.6µM
Fc1ccc(N2CCN(C3=Nc4cccc5cccc3c45)CC2)cc1,-,-,-,-,4.5µM
SMILES,TRb SRC2 PPI,TR SRC2 fluor cs,Tau fluor counter,Tau FP inhib,Tau fibril ThT
O=C1/C(=C/c2ccc(O)c(O)c2)SC(=S)N1Nc1ccccc1,-,-,11µM[quencher],-,5µM
O=c1cc(CN2CCN(S(=O)(=O)c3ccccc3[N+](=O)[O-])CC2)nc2sccn12,-,-,-,-,-
O=C(N/N=C/c1cc(Cl)cc([N+](=O)[O-])c1O)NC12CC3CC(CC(C3)C1)C2,-,-,?,-,13µM
O=C(Nc1ccc(-c2csc(Nc3cccc(C(F)(F)F)c3)n2)cc1)c1ccccc1,-,-,10µM[quencher],-,?
CN1/C(=C/C=N/NC(=O)c2ccc([N+](=O)[O-])cc2)C(C)(C)c2ccccc21,-,-,?,-,6.3µM
O=C(Nc1ccc(Cl)c(S(=O)(=O)Nc2ccccc2Cl)c1)c1cccs1,-,-,25µM[quencher],?,-
COCCOC(=O)C1=C(C)NC2(O)c3ccccc3C(=O)C12O (configuration not stated),-,-,-,?,11.2µM
O=[N+]([O-])c1ccc(N/N=C/c2cn(-c3ccccc3)nc2-c2ccccc2)cc1,-,-,7.9µM[quencher],-,7.9µM
CCOC(=O)c1ccccc1NC(=O)NC(C)c1c(-n2cccc2)sc(C)c1C (configuration not stated),-,22µM[quencher],-,-,-
COC(=O)Cn1c(=O)c2c(nc3n2CCN3c2cccc(C)c2)n(C)c1=O,-,-,-,-,?
NS(=O)(=O)c1ccc(N/N=C/c2cn(-c3ccccc3)nc2-c2ccccc2)c([N+](=O)[O-])c1,-,-,18µM[quencher],-,16µM
Clc1nnc(N/N=C/c2ccccc2)c2ccccc12,-,-,?,?,?
CCCOC(=O)c1cccc(Nc2nc(CCC)cc(=O)[nH]2)c1,-,?,?,22µM,-
CCN(CC)c1ccc(/C=N/NC(=O)c2ccc3nc[nH]c3c2)c(O)c1,-,-,14µM[quencher],-,.
Cc1ccc(NCC(=O)N/N=C/c2ccncc2)cc1,-,-,-,-,-
CC(C)CN1C=C2C(=O)C(C)(OC(=O)C3CCCC3)C(=O)C=C2C=C1c1ccsc1 (configuration not stated),-[11.2 µM],-[11.2 µM],-[11.6 µM],-[11.6 µM],?
Cc1ccc(-c2noc(CSc3nnc(C)n3-c3ccc(C)cc3)n2)cc1,-,0.112µM[quencher],-,-,-
CCOc1cccc2sc(NN)nc12,-,-,14µM[quencher],?,20µM
O=C(/C=C/c1ccco1)Nc1sc2c(c1C(=O)O)CCC2,-,-,-,-,?
COc1ccc(Nc2nc(N)nc(CSc3nc4cc(OC)ccc4s3)n2)cc1,-,-,14µM[quencher],-,?
CCOc1ccc(S(=O)(=O)NCCc2csc3nc(-c4cccc(C)c4)nn23)cc1,-,-,-,-,-
O=c1c2c([nH]c3ccc(Br)cc13)CCCC2,-,-,-,-,-
Cc1ccc(NCN2C(=O)C3C4C=CC(C4)C3C2=O)cc1 (configuration not stated),-,-,-,-,-
COc1ccc2nc(NC3=NCCC3)sc2c1,-,-,-,-,-
Fc1ccc(Nc2cccc3nccnc23)cc1,-,-,-,-,?
CN1C(=O)c2ccccc2Sc2ccc(NC(=O)NC3CC3)cc21,-,-,-,-,-
CC(C)c1ccc(Nc2cc(C(=O)NC3CCCCC3)c3ccccc3n2)cc1,-,-,-,-,-
